# Laboratory results: PubChem BioAssay (Tox21)
# The source made the active and inactive calls. Calls come from the whole dose curve.
# Assay: qHTS assay to identify small molecule agonists of the sonic hedgehog signaling (Shh) pathway (AID 1259368);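 note: NIH/3T3-derived 3T3Gli1-Luc cells carrying a stable Gli1-driven firefly luciferase reporter; nearly all actives have a fitted effect of over 15% in size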
# Settings: NIH/3T3 Gli1-Luc reporter, luciferase, 24 h, active compounds read high; series mostly up to 92.4 µM; activity change: at the top concentration
# Source text: National Center for Advancing Translational Sciences [NCATS]
# NIH Chemical Genomics Center [NCGC]
# U.S. Environmental Protection Agency [EPA]
# National Institutes of Environmental Health Sciences [NIEHS]
# National Toxicology Program [NTP]
# The sonic hedgehog (Shh) pathway is essential for normal embryonic development. Dysregulation of the Shh pathway can cause severe developmental defects in organs. Therefore chemicals that interfere with the pathway are potential developmental toxicants. A cell line designated 3T3Gli1-Luc (DMB/OARSA/CFSAN/FDA, Laurel, MD), a NIH/3T3 derived clone containing stably integrated Gli1-Luc reporter is used to detect chemical interference of the Shh pathway, by changes in the expression of the firefly Luc gene under the control of the Gli1 transcriptional response element. This cell line was used to screen Tox21 libraries for identifying and prioritizing the potential developmental toxicants that interfere Shh pathway.
# 3T3 Gli1-Luc cells were dispensed at 2,000 per well in 5uL of culture medium into white solid bottom 1536-well plates (Greiner Bio-One, Monroe, NC) using a Multidrop Combi (Thermo Scientific, Waltham, MA) dispenser. The assay plates were incubated at 37 C and 5% CO2 for 4hr, and then 23nL of compounds dissolved in DMSO and positive control were transferred using a Pintool station (Wako, San Diego, CA). The assay plates were incubated at 37C and 5% CO2 for 24hr. For luciferase read, 4uL of Amplite Luciferase reporter gene assay reagent (AAT Bioquest, Inc. Sunnyvale, CA) was added to each well of the assay plates using Flying Reagent Dispenser (FRD, Aurora Discovery, San Diego, CA) and incubated at room temperature for 30min. The luminescence signal was measured using a ViewLux plate reader (Perkin Elmer, Shelton, CT).
# % is set by controls: 0 for no effect and ±100 for the full control effect.
Structure (SMILES),activity change,outcome
Nc1cc(=O)[nH]c(N)n1,0.122% [at 42.5 µM] (inactive),–
COC(=O)[C@@H](N)Cc1ccc(O)c(O)c1,-0.717% [at 42.5 µM] (inactive),–
CO/N=C(/C(=O)N[C@@H]1C(=O)N2C(C(=O)OCOC(=O)C(C)(C)C)=C(C)CS[C@H]12)c1csc(N)n1,0.128% [at 42.5 µM] (inactive),–
CC(C)(C)c1nnc(NS(=O)(=O)c2ccccc2)s1,0.168% [at 42.5 µM] (inactive),–
CCc1ccc(O)c(OC)c1,0.378% (inactive),–
CCCN(CCC)CCc1cccc2c1CC(=O)N2,0.239% [at 42.5 µM] (inactive),–
CN1C(=O)N(C)C(O)C1O (stereo not given),1.31% (inactive),–
NC(=O)c1ccc([N+](=O)[O-])cc1,0.482% (inactive),–
NCCCNCCSP(=O)(O)O,-0.244% [at 8.39 µM] (inactive),–
Cc1c(NC(C)C)c(=O)n(-c2ccccc2)n1C,-0.415% [at 42.5 µM] (inactive),–
CC(=O)CC(C)(C)C1CCCCC1,-0.405% (inactive),–
CCCCCCCCCCCCCC=O,-0.008% [at 8.39 µM] (inactive),–
CCCCCCOC(=O)CCCCC(=O)OCCCCCC,-0.435% (inactive),–
CN(C)CCCN1c2ccccc2CCc2ccc(Cl)cc21,–,inactive
CCCN1CCCC[C@H]1C(=O)Nc1c(C)cccc1C,-0.668% [at 42.5 µM] (inactive),–
N=C(N)c1ccc(OCCCOc2ccc(C(=N)N)cc2)cc1,-1.09% [at 42.5 µM] (inactive),–
CCO/C([O-])=N/c1c[n+](N2CCOCC2)no1,0.698% [at 42.5 µM] (inactive),–
CN1CCN(c2cc3c(cc2F)c(=O)c(C(=O)O)cn3-c2ccc(F)cc2)CC1,-1.21% [at 42.5 µM] (inactive),–
O=C(O)CNC(=O)c1ccc([N+](=O)[O-])cc1,-0.0024% (inactive),–
CCOC(=O)c1c(C)n(C)c2ccc(O)cc12,-0.416% [at 42.5 µM] (inactive),–

Structure (SMILES),activity change,outcome
OC[C@]1(O)OC[C@@H](O)[C@H](O)[C@@H]1O,–,inactive
NS(=O)(=O)c1ccccc1Cl,0.549% (inactive),–
O=Cc1cccc([N+](=O)[O-])c1,-1.06% (inactive),–
CCCCOCCOCCOCCCC,0.491% (inactive),–
CC(C)OC(=O)c1ccccc1,-0.499% (inactive),–
CCOC(C)(C)C,0.186% (inactive),–
O=c1cc(CO)occ1O,-0.971% [at 42.5 µM] (inactive),–
CC(C[N+](C)(C)C)OC(N)=O (stereo not given),-0.875% [at 42.5 µM] (inactive),–
CCOc1ccc(C(=O)OCCN(CC)CC)cc1,0.197% [at 42.5 µM] (inactive),–
CCCCC(CC)COC(=O)c1ccccc1O (stereo not given),0.0132% [at 42.5 µM] (inactive),–
COC(=O)c1ccc(C)cc1C1=NC(C)(C(C)C)C(=O)N1 (stereo not given),-0.176% (inactive),–
COC(=O)c1c(Cl)c(Cl)c(C(=O)OC)c(Cl)c1Cl,–,inactive
CC(C)NCCCC1(C(N)=O)c2ccccc2-c2ccccc21,0.56% [at 42.5 µM] (inactive),–
O=C(O)CN(CCOCCOCCN(CC(=O)O)CC(=O)O)CC(=O)O,-0.0947% [at 0.349 µM] (inactive),–
O=C(O)Cc1ccc(CCNS(=O)(=O)c2ccc(Cl)cc2)cc1,0.0445% [at 42.5 µM] (inactive),–
O=S(O)CO,1.13% (inactive),–
Cc1cccc(C)c1NC(=O)C(C)N (stereo not given),2.13% [at 42.5 µM] (inactive),–
C[C@](N)(Cc1ccc(O)cc1)C(=O)O,-0.726% [at 8.39 µM] (inactive),–
CCOC(=O)[C@H](CCc1ccccc1)N[C@@H](C)C(=O)N1[C@H](C(=O)O)C[C@@H]2CCC[C@@H]21,-0.18% [at 42.5 µM] (inactive),–
Cc1ccc(=O)n(-c2ccccc2)c1,0.0747% [at 42.5 µM] (inactive),–
